Measurements as given in the supplement of paper PMC8728848.
This excerpt belongs to a sample that is enriched for the strongest signals.

How the values were obtained:
Test in all cases: glycan array binding signal (z-score within array); higher = stronger binding
Conditions in all cases: glycan notation: IUPAC condensed, linker removed
Gal6S(b1-4)GlcNAc6S = target: Gal6S(b1-4)GlcNAc6S
Outline: (§1)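 Columns mapping to the same glycan were averaged after glycan names were converted to IUPAC-condensed notation. The data come from 3228 arrays in the Consortium for Functional Glycomics database, limited to those with an available protein sequence. Binding is reported as a within-array Z-score averaged across arrays of one protein sequence and across linkers.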

[1] = target: GalNAc(a1-3)GalNAc(b1-3)Gal(a1-4)Gal(b1-4)Glc
Outline: as §1

GalNAc(b1-4)GlcNAc = target: GalNAc(b1-4)GlcNAc
Outline: as §1

[2] = target: Glc(a1-6)Glc(a1-6)Glc(a1-6)Glc
Outline: as §1

[3] = target: GlcNAc(b1-2)[GlcNAc(b1-4)]Man(a1-3)[GlcNAc(b1-2)Man(a1-6)]Man(b1-4)GlcNAc(b1-4)GlcNAc
Outline: as §1

[4] = target: GlcNAc(b1-3)Gal(b1-4)GlcNAc(b1-2)Man(a1-3)[GlcNAc(b1-3)Gal(b1-4)GlcNAc(b1-2)Man(a1-6)]Man(b1-4)GlcNAc(b1-4)[Fuc(a1-6)]GlcNAc
Outline: as §1

[5] = target: GlcNAc(b1-3)Gal(b1-4)GlcNAc(b1-3)Gal(b1-4)GlcNAc(b1-2)Man(a1-3)[GlcNAc(b1-3)Gal(b1-4)GlcNAc(b1-3)Gal(b1-4)GlcNAc(b1-2)Man(a1-6)]Man(b1-4)GlcNAc(b1-4)[Fuc(a1-6)]GlcNAc
Outline: as §1

[6] = target: GlcNAc(b1-3)Gal(b1-4)GlcNAc(b1-3)Gal(b1-4)GlcNAc(b1-2)[GlcNAc(b1-3)Gal(b1-4)GlcNAc(b1-3)Gal(b1-4)GlcNAc(b1-6)]Man(a1-6)[GlcNAc(b1-3)Gal(b1-4)GlcNAc(b1-3)Gal(b1-4)GlcNAc(b1-2)Man(a1-3)]Man(b1-4)GlcNAc(b1-4)[Fuc(a1-6)]GlcNAc
Outline: as §1

GlcNAc(b1-3)GalNAc = target: GlcNAc(b1-3)GalNAc
Outline: as §1

Kdn(a2-3)Gal(b1-4)Glc = target: Kdn(a2-3)Gal(b1-4)Glc
Outline: as §1

[7] = target: Man(a1-2)Man(a1-3)[Man(a1-2)Man(a1-6)]Man(a1-6)[Man(a1-2)Man(a1-2)Man(a1-3)]Man
Outline: as §1

[8] = target: Man(a1-3)[Man(a1-6)]Man(a1-6)[Man(a1-2)Man(a1-3)]Man(b1-4)GlcNAc(b1-4)GlcNAc
Outline: as §1

[9] = target: Man(a1-3)[Man(a1-6)]Man(a1-6)[Man(a1-3)]Man
Outline: as §1

[10] = target: Neu5Ac(a2-3)Gal(b1-3)GalNAc(b1-4)[Neu5Ac(a2-3)]Gal(b1-4)Glc
Outline: as §1

[11] = target: Neu5Ac(a2-3)Gal(b1-3)GalNAc6S
Outline: as §1

[12] = target: Neu5Ac(a2-3)Gal(b1-3)[Fuc(a1-4)]GlcNAc
Outline: as §1

[13] = target: Neu5Ac(a2-3)Gal(b1-4)GlcNAc(b1-2)Man(a1-3)[Neu5Ac(a2-3)Gal(b1-4)GlcNAc(b1-2)Man(a1-6)]Man(b1-4)GlcNAc(b1-4)GlcNAc
Outline: as §1

[14] = target: Neu5Ac(a2-3)Gal(b1-4)GlcNAc(b1-2)[Neu5Ac(a2-3)Gal(b1-4)GlcNAc(b1-4)]Man(a1-3)[GlcNAc(b1-4)][Neu5Ac(a2-3)Gal(b1-4)GlcNAc(b1-4)Man(a1-6)]Man(b1-4)GlcNAc(b1-4)GlcNAc
Outline: as §1

[15] = target: Neu5Ac(a2-3)Gal(b1-4)[Fuc(a1-3)]GlcNAc(b1-3)Gal(b1-4)GlcNAc
Outline: as §1

[16] = target: Neu5Ac(a2-3)[GalNAc(b1-4)]Gal(b1-4)GlcNAc
Outline: as §1

[17] = target: Neu5Ac(a2-6)Gal(b1-4)GlcNAc(b1-6)[Gal(b1-3)GlcNAc(b1-3)]Gal(b1-4)Glc
Outline: as §1

[18] = target: Neu5Ac(a2-8)Neu5Ac(a2-3)[GalNAc(b1-4)]Gal(b1-4)Glc
Outline: as §1

[19] = target: Neu5Ac9Ac(a2-3)Gal(b1-4)GlcNAc
Outline: as §1

[20] = target: Neu5Ac9Ac(a2-6)Gal(b1-4)GlcNAc
Outline: as §1

[21] = target: Neu5Gc(a2-3)Gal(b1-4)GlcNAc
Outline: as §1

[22] = target: Neu5Gc(a2-8)Neu5Gc(a2-3)Gal(b1-4)GlcNAc
Outline: as §1

[23] = target: Neu5Gc(b2-6)Gal(b1-4)GlcNAc
Outline: as §1

B1: Epa23 (Candida glabrata) (protein)
chain: MGSSHHHHHHSSGLVPRGSHMIPNPFEGTINNFPSGCSPNHGLYNRGLTMELYNYSYIHPQSIQSYFNTSTLKKMEKGQCWDPSYLDVNYPRTGYKTHNRFAKVNGIDGILDFEFNPTRSCVPSKGQLPQNYNYPLQFTLSNFTMLLYGYFKPKVTAKHTFTIFADDLLFLNFGAGNAFDCCQQQDTIDDFGNYQAYALWGSDTQQNTLTVNLDANIYYPIRMFYNNRDFKGALNMYFTTDESNTKINDFSGYLFNIPDSSEGCPAHISYETECGNVSG
Gal6S(b1-4)GlcNAc6S
  glycan array binding signal (z-score): 13.5
[1]
  glycan array binding signal (z-score): -0.137
GalNAc(b1-4)GlcNAc
  glycan array binding signal (z-score): -0.168
[2]
  glycan array binding signal (z-score): -0.278
[3]
  glycan array binding signal (z-score): -0.21
[4]
  glycan array binding signal (z-score): -0.199
[5]
  glycan array binding signal (z-score): -0.176
[6]
  glycan array binding signal (z-score): -0.093
GlcNAc(b1-3)GalNAc
  glycan array binding signal (z-score): -0.243
Kdn(a2-3)Gal(b1-4)Glc
  glycan array binding signal (z-score): -0.263
[7]
  glycan array binding signal (z-score): -0.233
[8]
  glycan array binding signal (z-score): -0.22
[9]
  glycan array binding signal (z-score): -0.232
[10]
  glycan array binding signal (z-score): -0.24
[11]
  glycan array binding signal (z-score): -0.246
[12]
  glycan array binding signal (z-score): -0.296
[13]
  glycan array binding signal (z-score): -0.249
[14]
  glycan array binding signal (z-score): -0.243
[15]
  glycan array binding signal (z-score): -0.288
[16]
  glycan array binding signal (z-score): -0.198
[17]
  glycan array binding signal (z-score): -0.13
[18]
  glycan array binding signal (z-score): -0.297
[19]
  glycan array binding signal (z-score): -0.225
[20]
  glycan array binding signal (z-score): -0.239
[21]
  glycan array binding signal (z-score): -0.274
[22]
  glycan array binding signal (z-score): -0.215
[23]
  glycan array binding signal (z-score): -0.194
